{
  "source": "ChEMBL document CHEMBL2218924",
  "about": "“A broad activity screen in support of a chemogenomic map for kinase signalling research and drug discovery” (Biochem J, 2013)",
  "data": [
    {"target": "T1, Serine/threonine-protein kinase haspin (Homo sapiens) (UniProt Q8TF76)", "T1 sequence (whole entry)": "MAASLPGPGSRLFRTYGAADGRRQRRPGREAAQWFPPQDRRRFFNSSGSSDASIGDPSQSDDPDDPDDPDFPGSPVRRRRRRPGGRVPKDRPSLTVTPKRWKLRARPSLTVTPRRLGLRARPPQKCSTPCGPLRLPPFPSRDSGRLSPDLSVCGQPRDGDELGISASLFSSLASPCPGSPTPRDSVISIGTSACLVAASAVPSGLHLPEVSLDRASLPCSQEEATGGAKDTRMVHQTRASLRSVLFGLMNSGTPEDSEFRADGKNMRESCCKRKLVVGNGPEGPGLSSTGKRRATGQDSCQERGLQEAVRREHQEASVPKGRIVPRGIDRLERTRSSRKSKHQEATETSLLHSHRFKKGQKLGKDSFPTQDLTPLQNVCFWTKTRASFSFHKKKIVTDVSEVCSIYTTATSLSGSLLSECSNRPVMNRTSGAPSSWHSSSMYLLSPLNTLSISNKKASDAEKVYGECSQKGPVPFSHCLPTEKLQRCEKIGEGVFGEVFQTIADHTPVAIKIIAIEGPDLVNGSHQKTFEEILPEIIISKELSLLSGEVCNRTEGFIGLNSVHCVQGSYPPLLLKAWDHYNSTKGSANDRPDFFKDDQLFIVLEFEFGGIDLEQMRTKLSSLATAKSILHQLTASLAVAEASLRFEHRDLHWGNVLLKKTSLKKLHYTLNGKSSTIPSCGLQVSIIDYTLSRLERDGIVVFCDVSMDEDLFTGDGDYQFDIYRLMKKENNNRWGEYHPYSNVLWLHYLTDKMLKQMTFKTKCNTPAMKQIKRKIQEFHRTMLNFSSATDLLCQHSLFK", "details": "at 10 µM", "units": {"residual activity": "%"}, "values": [
      {"molecule": "O=C(Nc1cccc(Nc2cc(Nc3cccc(C(F)(F)F)c3)ncn2)c1)C1CC1", "residual activity": 82},
      {"molecule": "COc1ccc(CNc2nc(N(CCO)CCO)nc3c2ncn3C(C)C)cc1", "residual activity": 101},
      {"molecule": "O=c1cc(-c2cccc3c2Sc2ccccc2S3)oc(N2CCOCC2)c1", "residual activity": 98},
      {"molecule": "COc1ccc(S(=O)(=O)N(CCO)c2ccccc2CN(C)C/C=C/c2ccc(Cl)cc2)cc1", "residual activity": 49},
      {"molecule": "Cn1cnc2cc3c(Nc4cccc(Br)c4)ncnc3cc21", "residual activity": 59},
      {"molecule": "NC(=O)c1ccc2[nH]c(-c3ccc(Oc4ccc(Cl)cc4)cc3)nc2c1", "residual activity": 96},
      {"molecule": "CCC(=O)Nc1ccc2ncnc(Nc3cccc(Br)c3)c2c1", "residual activity": 62},
      {"molecule": "CN(C)c1ccc(/C=C2\\C(=O)Nc3ccccc32)cc1", "residual activity": 46},
      {"molecule": "Nc1ccc2ncnc(NCCc3ccc(Oc4ccccc4)cc3)c2c1", "residual activity": 23},
      {"molecule": "O=Nc1c(-c2c(O)[nH]c3ccccc23)[nH]c2ccccc12", "residual activity": 19},
      {"molecule": "CO[C@H]1C[C@@H]2CC[C@@H](C)[C@@](O)(O2)C(=O)C(=O)N2CCCC[C@H]2C(=O)O[C@H]([C@H](C)C[C@@H]2CC[C@@H](O)[C@H](OC)C2)CC(=O)[C@H](C)/C=C(\\C)[C@@H](O)[C@@H](OC)C(=O)[C@H](C)C[C@H](C)/C=C/C=C/C=C/1C", "residual activity": 106},
      {"molecule": "Cc1nc2cc3nc(-c4cccs4)cnc3cc2n1C", "residual activity": 79},
      {"molecule": "COc1ccc(C(=O)Nc2sc3c(c2C(N)=O)CCCC3)cc1OC", "residual activity": 93},
      {"molecule": "O=C1Nc2ccccc2/C1=C1/Nc2ccccc2/C1=N\\OCCC(O)CO", "note": "(stereo not given)", "residual activity": 11},
      {"molecule": "c1ccc(-c2n[nH]cc2-c2ccnc3ccccc23)nc1", "residual activity": 49},
      {"molecule": "COc1cccc(-c2cc(=O)c3ccccc3o2)c1N", "residual activity": 81},
      {"molecule": "O=C1NC(=O)/C(=C/c2ccc3c(c2)OC(F)(F)O3)S1", "residual activity": 67},
      {"molecule": "Oc1ccc(Nc2nc(-c3ccc(Cl)cc3)cs2)cc1", "residual activity": 84},
      {"molecule": "Oc1ccc(-c2nc(-c3ccc(F)cc3)c(-c3ccncc3)[nH]2)cc1", "residual activity": 10},
      {"molecule": "Cn1nc2c3c(cccc31)C(=O)c1ccccc1-2", "residual activity": 2},
      {"molecule": "O=C1NC(=O)c2c1c1c3ccccc3[nH]c1c1[nH]c3cc(Br)ccc3c21", "residual activity": 72},
      {"molecule": "COc1cc2ncnc(Nc3ccc(O)c(Br)c3)c2cc1OC", "residual activity": 24},
      {"molecule": "N#C/C(=C(\\N)Sc1ccc(N)cc1)c1ccccc1C(F)(F)F", "residual activity": 116},
      {"molecule": "O=C1Nc2cc(Br)ccc2/C1=C1/Nc2ccccc2/C1=N\\O", "residual activity": 49},
      {"molecule": "O=C(O)c1ccc2c3c1cccc3c(=O)n1c3ccccc3nc21", "residual activity": 92},
      {"molecule": "Cc1ccc(S(=O)(=O)/C=C/C#N)cc1", "residual activity": 102},
      {"molecule": "CNc1cc2c(Nc3cccc(Br)c3)ncnc2cn1", "residual activity": 53},
      {"molecule": "O=c1c2ccccc2[nH]c(=S)n1CCN1CCC(=C(c2ccc(F)cc2)c2ccc(F)cc2)CC1", "residual activity": 52},
      {"molecule": "Oc1c2ccccc2c2c3c(cccc13)N=N2", "residual activity": -1},
      {"molecule": "Cc1cc2ncc(-c3ccccc3)nc2cc1C", "residual activity": 83},
      {"molecule": "O=C1c2ccccc2-[n+]2ccc3c([nH]c4ccccc43)c21", "residual activity": 107},
      {"molecule": "CC(C)n1cnc2/c(=N/c3cccc(Cl)c3)nc(NCCO)[nH]c21", "residual activity": 58},
      {"molecule": "O=C1NC(=O)/C(=C\\c2ccc3nccnc3c2)S1", "residual activity": 3},
      {"molecule": "Nc1n[nH]c2nnc(-c3c(-c4ccccc4)nn4ccccc34)cc12", "residual activity": 85},
      {"molecule": "Cn1cc(/C=C2\\C(=O)Nc3ccc(S(N)(=O)=O)cc32)c2ccccc21", "residual activity": 50}
    ]},
    {"target": "Tyrosine-protein kinase HCK (Homo sapiens) (UniProt P08631)", "sequence (P08631 2-526 limits assumed)": "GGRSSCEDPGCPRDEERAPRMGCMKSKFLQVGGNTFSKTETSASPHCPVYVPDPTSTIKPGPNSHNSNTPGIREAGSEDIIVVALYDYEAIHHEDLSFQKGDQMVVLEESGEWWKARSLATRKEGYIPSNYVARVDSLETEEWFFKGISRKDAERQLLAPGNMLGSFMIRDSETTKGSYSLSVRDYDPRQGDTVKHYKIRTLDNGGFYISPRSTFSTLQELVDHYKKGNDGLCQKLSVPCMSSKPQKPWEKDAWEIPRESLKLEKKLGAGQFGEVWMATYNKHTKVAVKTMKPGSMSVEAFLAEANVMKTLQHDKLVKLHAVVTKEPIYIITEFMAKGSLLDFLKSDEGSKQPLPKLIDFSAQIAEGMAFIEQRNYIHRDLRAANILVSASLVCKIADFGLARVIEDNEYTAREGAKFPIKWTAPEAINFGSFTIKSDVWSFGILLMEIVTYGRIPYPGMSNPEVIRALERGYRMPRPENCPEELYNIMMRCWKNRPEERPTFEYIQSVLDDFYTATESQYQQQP", "details": "at 1 µM", "units": {"residual activity": "%"}, "values": [
      {"molecule": "O=C(Nc1cccc(Nc2cc(Nc3cccc(C(F)(F)F)c3)ncn2)c1)C1CC1", "residual activity": 96},
      {"molecule": "COc1ccc(CNc2nc(N(CCO)CCO)nc3c2ncn3C(C)C)cc1", "residual activity": 62},
      {"molecule": "O=c1cc(-c2cccc3c2Sc2ccccc2S3)oc(N2CCOCC2)c1", "residual activity": 96},
      {"molecule": "COc1ccc(S(=O)(=O)N(CCO)c2ccccc2CN(C)C/C=C/c2ccc(Cl)cc2)cc1", "residual activity": 87},
      {"molecule": "Cn1cnc2cc3c(Nc4cccc(Br)c4)ncnc3cc21", "residual activity": 52},
      {"molecule": "NC(=O)c1ccc2[nH]c(-c3ccc(Oc4ccc(Cl)cc4)cc3)nc2c1", "residual activity": 72},
      {"molecule": "CCC(=O)Nc1ccc2ncnc(Nc3cccc(Br)c3)c2c1", "residual activity": 82},
      {"molecule": "CN(C)c1ccc(/C=C2\\C(=O)Nc3ccccc32)cc1", "residual activity": 76},
      {"molecule": "Nc1ccc2ncnc(NCCc3ccc(Oc4ccccc4)cc3)c2c1", "residual activity": 67},
      {"molecule": "O=Nc1c(-c2c(O)[nH]c3ccccc23)[nH]c2ccccc12", "residual activity": 15},
      {"molecule": "CO[C@H]1C[C@@H]2CC[C@@H](C)[C@@](O)(O2)C(=O)C(=O)N2CCCC[C@H]2C(=O)O[C@H]([C@H](C)C[C@@H]2CC[C@@H](O)[C@H](OC)C2)CC(=O)[C@H](C)/C=C(\\C)[C@@H](O)[C@@H](OC)C(=O)[C@H](C)C[C@H](C)/C=C/C=C/C=C/1C", "residual activity": 73},
      {"molecule": "Cc1nc2cc3nc(-c4cccs4)cnc3cc2n1C", "residual activity": 92},
      {"molecule": "COc1ccc(C(=O)Nc2sc3c(c2C(N)=O)CCCC3)cc1OC", "residual activity": 66},
      {"molecule": "O=C1Nc2ccccc2/C1=C1/Nc2ccccc2/C1=N\\OCCC(O)CO", "note": "(stereo not given)", "residual activity": 4},
      {"molecule": "c1ccc(-c2n[nH]cc2-c2ccnc3ccccc23)nc1", "residual activity": 86},
      {"molecule": "COc1cccc(-c2cc(=O)c3ccccc3o2)c1N", "residual activity": 88},
      {"molecule": "O=C1NC(=O)/C(=C/c2ccc3c(c2)OC(F)(F)O3)S1", "residual activity": 60},
      {"molecule": "Oc1ccc(Nc2nc(-c3ccc(Cl)cc3)cs2)cc1", "residual activity": 89},
      {"molecule": "Oc1ccc(-c2nc(-c3ccc(F)cc3)c(-c3ccncc3)[nH]2)cc1", "residual activity": 59},
      {"molecule": "Cn1nc2c3c(cccc31)C(=O)c1ccccc1-2", "residual activity": 72},
      {"molecule": "O=C1NC(=O)c2c1c1c3ccccc3[nH]c1c1[nH]c3cc(Br)ccc3c21", "residual activity": 69},
      {"molecule": "COc1cc2ncnc(Nc3ccc(O)c(Br)c3)c2cc1OC", "residual activity": 32},
      {"molecule": "N#C/C(=C(\\N)Sc1ccc(N)cc1)c1ccccc1C(F)(F)F", "residual activity": 67},
      {"molecule": "O=C1Nc2cc(Br)ccc2/C1=C1/Nc2ccccc2/C1=N\\O", "residual activity": 6},
      {"molecule": "O=C(O)c1ccc2c3c1cccc3c(=O)n1c3ccccc3nc21", "residual activity": 102},
      {"molecule": "Cc1ccc(S(=O)(=O)/C=C/C#N)cc1", "residual activity": 87},
      {"molecule": "CNc1cc2c(Nc3cccc(Br)c3)ncnc2cn1", "residual activity": 68},
      {"molecule": "O=c1c2ccccc2[nH]c(=S)n1CCN1CCC(=C(c2ccc(F)cc2)c2ccc(F)cc2)CC1", "residual activity": 73},
      {"molecule": "Oc1c2ccccc2c2c3c(cccc13)N=N2", "residual activity": 57},
      {"molecule": "Cc1cc2ncc(-c3ccccc3)nc2cc1C", "residual activity": 68},
      {"molecule": "O=C1c2ccccc2-[n+]2ccc3c([nH]c4ccccc43)c21", "residual activity": 80},
      {"molecule": "CC(C)n1cnc2/c(=N/c3cccc(Cl)c3)nc(NCCO)[nH]c21", "residual activity": 41},
      {"molecule": "O=C1NC(=O)/C(=C\\c2ccc3nccnc3c2)S1", "residual activity": 76},
      {"molecule": "Nc1n[nH]c2nnc(-c3c(-c4ccccc4)nn4ccccc34)cc12", "residual activity": 76},
      {"molecule": "Cn1cc(/C=C2\\C(=O)Nc3ccc(S(N)(=O)=O)cc32)c2ccccc21", "residual activity": 26}
    ]}
  ]
}
